# Test results: publication PMC11006913
# Positions count from the first letter of the chain named.
# Tests used:
# Experiment in all cases: PBM; 200 nM protein, PBS
# Conditions in all cases: dsDNA, one strand shown
# HOXC9 = HOXC9 (Homo sapiens, UniProt P31274 178-260)
# NKX3-2 [1] = target: NKX3-2 (Homo sapiens, UniProt P78367 192-278, P234S)
# NKX3-2 [2] = target: NKX3-2 (Homo sapiens, UniProt P78367 192-278)
# HOXC10 = HOXC10 (Homo sapiens, UniProt Q9NYD6 254-340)
# HOXD13 [3] = target: HOXD13 (Homo sapiens, UniProt P35453 263-343, T313R)
# HOXD13 [4] = target: HOXD13 (Homo sapiens, UniProt P35453 263-343, T313A)
# SIX6 [5] = target: T1, SIX6 (Homo sapiens, UniProt O95475 114-200, L167I)
# T1 sequence: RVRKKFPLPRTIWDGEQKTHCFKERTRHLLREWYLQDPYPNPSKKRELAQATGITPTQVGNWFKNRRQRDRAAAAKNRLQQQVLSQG
# SIX6 [6] = target: T2, SIX6 (Homo sapiens, UniProt O95475 114-200, L143V)
# T2 sequence: T1 sequence with L30V, I54L
# SIX6 [7] = target: T3, SIX6 (Homo sapiens, UniProt O95475 114-200, H141N)
# T3 sequence: T1 sequence with H28N, I54L
# SIX6 [8] = target: T4, SIX6 (Homo sapiens, UniProt O95475 114-200, L167M)
# T4 sequence: T1 sequence with I54M
# SIX6 [9] = target: T5, SIX6 (Homo sapiens, UniProt O95475 114-200, L143M)
# T5 sequence: T1 sequence with L30M, I54L
# SIX6 [10] = target: T6, SIX6 (Homo sapiens, UniProt O95475 114-200, L143I)
# T6 sequence: T1 sequence with L30I, I54L
# SIX6 [11] = target: T7, SIX6 (Homo sapiens, UniProt O95475 114-200, T165G)
# T7 sequence: T1 sequence with T52G, I54L
# SIX6 [12] = target: T8, SIX6 (Homo sapiens, UniProt O95475 114-200, T139Q)
# T8 sequence: T1 sequence with T26Q, I54L
# SIX6 [13] = target: T9, SIX6 (Homo sapiens, UniProt O95475 114-200, T165A)
# T9 sequence: T1 sequence with T52A, I54L
# HOXD13 [14] = target: HOXD13 (Homo sapiens, UniProt P35453 263-343)
# SIX6 [15] = target: T10, SIX6 (Homo sapiens, UniProt O95475 114-200, L167V)
# T10 sequence: T1 sequence with I54V
# SIX6 [16] = target: T11, SIX6 (Homo sapiens, UniProt O95475 114-200)
# T11 sequence: T1 sequence with I54L
# SIX6 [17] = target: T12, SIX6 (Homo sapiens, UniProt O95475 114-200, T165I)
# T12 sequence: T1 sequence with T52I, I54L
# CRX = CRX (Homo sapiens, UniProt O43186 26-111, R41L)
# Sequence of CRX (O43186 26-111 R41L): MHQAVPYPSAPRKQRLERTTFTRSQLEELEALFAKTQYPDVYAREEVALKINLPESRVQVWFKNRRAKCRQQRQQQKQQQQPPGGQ
# Sequence of HOXC9 (P31274 178-260): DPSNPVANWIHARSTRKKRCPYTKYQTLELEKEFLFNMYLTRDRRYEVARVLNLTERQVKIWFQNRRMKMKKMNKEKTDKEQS
# Sequence of HOXD13 (Homo sapiens, UniProt P35453 263-343, T313A) (P35453 263-343 T313A): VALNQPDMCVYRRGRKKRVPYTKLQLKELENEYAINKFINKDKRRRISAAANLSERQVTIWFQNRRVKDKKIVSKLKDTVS
# Sequence of HOXD13 (Homo sapiens, UniProt P35453 263-343) (P35453 263-343): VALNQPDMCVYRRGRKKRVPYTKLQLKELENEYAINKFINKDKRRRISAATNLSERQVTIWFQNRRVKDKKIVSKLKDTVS
# Sequence of NKX3-2 (Homo sapiens, UniProt P78367 192-278, P234S) (P78367 192-278 P234S): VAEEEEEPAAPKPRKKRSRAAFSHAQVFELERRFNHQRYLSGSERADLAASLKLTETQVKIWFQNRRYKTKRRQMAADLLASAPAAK
# Sequence of HOXD13 (Homo sapiens, UniProt P35453 263-343, T313R) (P35453 263-343 T313R): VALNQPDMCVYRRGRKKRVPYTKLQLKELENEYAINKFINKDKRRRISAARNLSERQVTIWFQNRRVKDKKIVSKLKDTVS
# Sequence of HOXC10 (Q9NYD6 254-340): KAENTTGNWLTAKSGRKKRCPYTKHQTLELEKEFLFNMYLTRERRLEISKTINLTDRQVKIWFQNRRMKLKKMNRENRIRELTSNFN
# Sequence of NKX3-2 (Homo sapiens, UniProt P78367 192-278) (P78367 192-278): as the sequence (P78367 192-278 P234S) above, with S43P counted along it
sequence,measurement,setting,value
GCTAATTA,binding signal,HOXC9,"12.6 upbm affinity estimate (log intensity, higher = more binding, comparable within an allelic series)"
same,binding signal,NKX3-2 [1],"11.7 upbm affinity estimate (log intensity, higher = more binding, comparable within an allelic series)"
same,binding signal,NKX3-2 [2],"11.7 upbm affinity estimate (log intensity, higher = more binding, comparable within an allelic series)"
GTTAATTA,binding signal,HOXC10,"12.3 upbm affinity estimate (log intensity, higher = more binding, comparable within an allelic series)"
same,binding signal,HOXC9,"12.8 upbm affinity estimate (log intensity, higher = more binding, comparable within an allelic series)"
same,binding signal,HOXD13 [3],"10.7 upbm affinity estimate (log intensity, higher = more binding, comparable within an allelic series)"
same,binding signal,HOXD13 [4],"11.6 upbm affinity estimate (log intensity, higher = more binding, comparable within an allelic series)"
ATAATTAA,binding signal,HOXC10,"12.5 upbm affinity estimate (log intensity, higher = more binding, comparable within an allelic series)"
same,binding signal,HOXC9,"12.9 upbm affinity estimate (log intensity, higher = more binding, comparable within an allelic series)"
CATAATTA,binding signal,HOXC10,"12.3 upbm affinity estimate (log intensity, higher = more binding, comparable within an allelic series)"
same,binding signal,HOXC9,"12.8 upbm affinity estimate (log intensity, higher = more binding, comparable within an allelic series)"
GTAATTAC,binding signal,HOXC10,"12.5 upbm affinity estimate (log intensity, higher = more binding, comparable within an allelic series)"
same,binding signal,HOXC9,"13.1 upbm affinity estimate (log intensity, higher = more binding, comparable within an allelic series)"
ACTAATTG,binding signal,NKX3-2 [1],"11.8 upbm affinity estimate (log intensity, higher = more binding, comparable within an allelic series)"
same,binding signal,NKX3-2 [2],"11.8 upbm affinity estimate (log intensity, higher = more binding, comparable within an allelic series)"
CCAGGTCC,binding signal,SIX6 [5],"9.09 upbm affinity estimate (log intensity, higher = more binding, comparable within an allelic series)"
same,binding signal,SIX6 [6],"8.75 upbm affinity estimate (log intensity, higher = more binding, comparable within an allelic series)"
same,binding signal,SIX6 [7],"8.99 upbm affinity estimate (log intensity, higher = more binding, comparable within an allelic series)"
same,binding signal,SIX6 [8],"8.79 upbm affinity estimate (log intensity, higher = more binding, comparable within an allelic series)"
same,binding signal,SIX6 [9],"9.02 upbm affinity estimate (log intensity, higher = more binding, comparable within an allelic series)"
same,binding signal,SIX6 [10],"8.99 upbm affinity estimate (log intensity, higher = more binding, comparable within an allelic series)"
same,binding signal,SIX6 [11],"9.06 upbm affinity estimate (log intensity, higher = more binding, comparable within an allelic series)"
same,binding signal,SIX6 [12],"9.28 upbm affinity estimate (log intensity, higher = more binding, comparable within an allelic series)"
same,binding signal,HOXD13 [3],"9.45 upbm affinity estimate (log intensity, higher = more binding, comparable within an allelic series)"
same,binding signal,SIX6 [13],"9.07 upbm affinity estimate (log intensity, higher = more binding, comparable within an allelic series)"
same,binding signal,HOXD13 [14],"9.43 upbm affinity estimate (log intensity, higher = more binding, comparable within an allelic series)"
same,binding signal,SIX6 [15],"9 upbm affinity estimate (log intensity, higher = more binding, comparable within an allelic series)"
same,binding signal,SIX6 [16],"9.04 upbm affinity estimate (log intensity, higher = more binding, comparable within an allelic series)"
same,binding signal,SIX6 [17],"9.08 upbm affinity estimate (log intensity, higher = more binding, comparable within an allelic series)"
same,binding signal,HOXD13 [4],"9.65 upbm affinity estimate (log intensity, higher = more binding, comparable within an allelic series)"
ACAATTAA,binding signal,HOXC10,"12.2 upbm affinity estimate (log intensity, higher = more binding, comparable within an allelic series)"
same,binding signal,HOXC9,"12.6 upbm affinity estimate (log intensity, higher = more binding, comparable within an allelic series)"
ATTAATAG,binding signal,HOXC10,"12.2 upbm affinity estimate (log intensity, higher = more binding, comparable within an allelic series)"
same,binding signal,HOXC9,"12.6 upbm affinity estimate (log intensity, higher = more binding, comparable within an allelic series)"
same,binding signal,HOXD13 [3],"10.9 upbm affinity estimate (log intensity, higher = more binding, comparable within an allelic series)"
same,binding signal,HOXD13 [14],"11.8 upbm affinity estimate (log intensity, higher = more binding, comparable within an allelic series)"
same,binding signal,HOXD13 [4],"11.8 upbm affinity estimate (log intensity, higher = more binding, comparable within an allelic series)"
CAATTAAC,binding signal,HOXC9,"12.6 upbm affinity estimate (log intensity, higher = more binding, comparable within an allelic series)"
same,binding signal,HOXD13 [4],"11.6 upbm affinity estimate (log intensity, higher = more binding, comparable within an allelic series)"
ATCAATTA,binding signal,HOXC9,"12.6 upbm affinity estimate (log intensity, higher = more binding, comparable within an allelic series)"
GTCAATTA,binding signal,HOXC9,"12 upbm affinity estimate (log intensity, higher = more binding, comparable within an allelic series)"
GGCAATTA,binding signal,NKX3-2 [1],"11.8 upbm affinity estimate (log intensity, higher = more binding, comparable within an allelic series)"
same,binding signal,NKX3-2 [2],"11.9 upbm affinity estimate (log intensity, higher = more binding, comparable within an allelic series)"
CTAATTAC,binding signal,NKX3-2 [1],"11.6 upbm affinity estimate (log intensity, higher = more binding, comparable within an allelic series)"
same,binding signal,NKX3-2 [2],"11.7 upbm affinity estimate (log intensity, higher = more binding, comparable within an allelic series)"
CCCTACGG,binding signal,HOXC9,"9.63 upbm affinity estimate (log intensity, higher = more binding, comparable within an allelic series)"
AATTAATC,binding signal,CRX,"12.5 upbm affinity estimate (log intensity, higher = more binding, comparable within an allelic series)"
CTAATTGA,binding signal,NKX3-2 [1],"11.5 upbm affinity estimate (log intensity, higher = more binding, comparable within an allelic series)"
same,binding signal,NKX3-2 [2],"11.6 upbm affinity estimate (log intensity, higher = more binding, comparable within an allelic series)"
CCCCGGCG,binding signal,HOXC10,"9.87 upbm affinity estimate (log intensity, higher = more binding, comparable within an allelic series)"
CCAATTAA,binding signal,HOXD13 [3],"10.8 upbm affinity estimate (log intensity, higher = more binding, comparable within an allelic series)"
same,binding signal,HOXD13 [14],"11.9 upbm affinity estimate (log intensity, higher = more binding, comparable within an allelic series)"
same,binding signal,HOXD13 [4],"11.8 upbm affinity estimate (log intensity, higher = more binding, comparable within an allelic series)"
same,binding signal,NKX3-2 [1],"11.7 upbm affinity estimate (log intensity, higher = more binding, comparable within an allelic series)"
same,binding signal,NKX3-2 [2],"11.8 upbm affinity estimate (log intensity, higher = more binding, comparable within an allelic series)"
GGCAGGCC,binding signal,HOXD13 [3],"9.41 upbm affinity estimate (log intensity, higher = more binding, comparable within an allelic series)"
same,binding signal,HOXD13 [14],"9.41 upbm affinity estimate (log intensity, higher = more binding, comparable within an allelic series)"
same,binding signal,HOXD13 [4],"9.35 upbm affinity estimate (log intensity, higher = more binding, comparable within an allelic series)"
CAATTAAA,binding signal,HOXC10,"12.5 upbm affinity estimate (log intensity, higher = more binding, comparable within an allelic series)"
same,binding signal,HOXC9,"12.9 upbm affinity estimate (log intensity, higher = more binding, comparable within an allelic series)"
same,binding signal,HOXD13 [3],"10.7 upbm affinity estimate (log intensity, higher = more binding, comparable within an allelic series)"
same,binding signal,HOXD13 [14],"11.7 upbm affinity estimate (log intensity, higher = more binding, comparable within an allelic series)"
same,binding signal,HOXD13 [4],"11.7 upbm affinity estimate (log intensity, higher = more binding, comparable within an allelic series)"
ATTAATGC,binding signal,CRX,"11 upbm affinity estimate (log intensity, higher = more binding, comparable within an allelic series)"
